# Reference: PubChem BioAssay (EPA / NIEHS)
# Results filed as inconclusive are left out. Calls of active or inactive are those of the source. Rule for the calls: active = hit-call score of the fitted dose curve at least 0.9, where 1 is the maximum; inconclusive = response in the unintended direction; inactive = score below 0.9.
# Read-out: organic anion transporter (SLCO1B1), SLCO1B1 (gene 10599)
# Test: CLD_SLCO1B1_6hr: CellzDirect (CLD) Gene Expression Assay for organic anion transporter (SLCO1B1) at 6 hours (AID 2283668);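 note: active means mRNA induction above DMSO baseline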
# Protocol: CLD_6hr is a cell-based, multiplexed-readout assay that uses hepatocyte, a human liver primary cell, with measurements taken at 6 hours after chemical dosing in a 96-well plate.CLD_SLCO1B1_6hr is one of 16 assay component(s) measured or calculated from the CLD_6hr assay. It is designed to make measurements of mRNA induction, a form of inducible reporter, as detected with chemiluminescence signals by Quantitative Nuclease Protection Assay (qNPA) technology.Data from the assay component CLD_SLCO1B1_6hr was analyzed at the endpoint, CLD_SLCO1B1_6hr, in the positive analysis fitting direction relative to DMSO as the negative control and baseline of activity. Using a type of inducible reporter, gain-of-signal activity can be used to understand changes in the reporter gene as they relate to the gene SLCO1B1. Furthermore, this assay endpoint can be referred to as a primary readout. To generalize the intended target to other relatable targets, this assay endpoint is annotated to the transporter intended target family, where subfamily is organic anion transporter.
# Human hepatocyte cultures were treated daily for two consecutive days with fresh dosing solutions containing appropriate concentrations of the 320 ToxCast chemicals (chemical identities were blinded to CellzDirect and other ToxCast collaborators), vehicle control (0.2% DMSO), and positive control inducers as summarized in Table 1. Due to the large number of treatment groups and chemicals examined, the ToxCast chemicals were divided into two groups (spanning two independent cultures of hepatocytes from separate donor preparations (Hu778: ToxCast plates 1 and 2; Hu776: ToxCast plates 3 and 4). Each preparation of human hepatocyte cultures was treated with respective vehicle control, medium only control, set of six positive controls/reference chemicals for the five hepatic receptor pathways, and a subset of eight of the ToxCast chemicals (indoxacarb, pyrithiobac-sodium, norflurazon, cyhalofop-butyl, methomyl, thiram, acetochlor, and propiconazole). These replicate data, coupled with internal replicates designed within the blinded ToxCast chemical library, provided additional data to evaluate interindividual differences between hepatocyte preparations and their potential impact on chemical profiles.Cell morphology and integrity were evaluated using phase-contrast microscopy as an indicator of hepatocyte cell health (Tyson & Green, 1987). Cultures for each treatment group (i.e., media, vehicle [0.2% DMSO], positive control inducers [multiple concentrations], and the ToxCast chemicals [multiple concentrations]) were observed and cell morphology was assessed relative to vehicle control cultures at each harvest time point (0, 6, 24, or 48 h). […] Images were evaluated at the conclusion of the study to assess changes in cell integrity and account for the effects of chemical exposure on uncharacteristic changes in concentration-dependent gene expression profiles. The results from these determinations of apparent cytotoxicity were annotated (yes/no) alongside the corresponding qNPA data for reference.At the conclusion of each treatment period, hepatocyte cultures (96-well) were washed with 1 volume of HBSS, lysed by addition of 25 ul ArrayPlate lysis buffer (HTG, Tucson, AZ), and 70 ul/well of Denaturation Oil, denatured by incubation at 95C for 10 min, and frozen at approximately -70C until analysis by nuclease protection assay (qNPA) (Roberts et al., 2007). For qNPA analysis, cell lysates were thawed at 50C for approximately 30 min, qNPA probes were added, and samples were incubated at 95C for 10 min to begin the detection process by denaturing the target RNA, dissociating the duplexes and secondary structure hybridization. At the conclusion of the hybridization period, S1 nuclease reagent was added to each sample to digest all nonprotected nucleotides at 50C for 60-90 min. […]
row,SMILES,outcome
1,CNC(=O)/C=C(\C)OP(=O)(OC)OC,inactive
2,CCc1ccc(C(=O)NN(C(=O)c2cc(C)cc(C)c2)C(C)(C)C)cc1,inactive
3,O=C1c2ccccc2C(=O)N1SC(Cl)(Cl)Cl,inactive
4,COP(=S)(OC)Oc1ccc([N+](=O)[O-])cc1,inactive
5,CNC(=O)Oc1ccccc1OC(C)C,inactive
6,COC(=O)c1ccccc1S(=O)(=O)NC(=O)Nc1nc(C)nc(OC)n1,inactive
7,Oc1cc(Cl)ccc1Oc1ccc(Cl)cc1Cl,inactive
8,O=C(Nc1ccccc1)Nc1cnns1,inactive
9,COC(=O)c1ccccc1S(=O)(=O)NC(=O)N(C)c1nc(C)nc(OC)n1,inactive
10,CC1(c2ccc(Oc3ccccc3)cc2)OC(=O)N(Nc2ccccc2)C1=O (stereo not given),inactive
11,O=S1OCC2C(CO1)C1(Cl)C(Cl)=C(Cl)C2(Cl)C1(Cl)Cl (stereo not given),inactive
12,N#CN,inactive
13,O=C(O)C(F)(F)C(F)(F)C(F)(F)C(F)(F)C(F)(F)C(F)(F)C(F)(F)F,inactive
14,CC[C@H](C)[C@H]1O[C@]2(C=C[C@@H]1C)C[C@@H]1C[C@@H](C/C=C(\C)[C@@H](O[C@H]3C[C@H](OC)[C@@H](O[C@H]4C[C@H](OC)[C@@H](O)[C@H](C)O4)[C@H](C)O3)[C@@H](C)/C=C/C=C3\CO[C@@H]4[C@H](O)C(C)=C[C@@H](C(=O)O1)[C@]34O)O2 (tested in a mixture with another compound),inactive
15,O=[N+]([O-])/N=C1\NCCN1Cc1ccc(Cl)nc1,inactive
16,CC(C)OC(=O)Nc1cccc(Cl)c1,inactive
17,CCOc1nc(NC)nc(NC(=O)NS(=O)(=O)c2ccccc2C(=O)OC)n1,inactive
18,CCC(C)(NC(=O)c1cc(Cl)c(C)c(Cl)c1)C(=O)CCl (stereo not given),inactive
19,CCS(=O)(=O)c1cccnc1S(=O)(=O)NC(=O)Nc1nc(OC)cc(OC)n1,inactive
20,C#CCN1C(=O)COc2cc(F)c(N3C(=O)C4=C(CCCC4)C3=O)cc21,inactive
21,[2H]C1([2H])[n+]2ccccc2-c2cccc[n+]2C1([2H])[2H],inactive
22,COc1cc(OC)nc(NC(=O)NS(=O)(=O)c2cc(NC=O)ccc2C(=O)N(C)C)n1,inactive
23,O=[N+]([O-])c1c(Cl)c(Cl)c(Cl)c(Cl)c1Cl,inactive
24,CCN(CC)C(=O)SCc1ccc(Cl)cc1,inactive
25,COc1nn(CSP(=S)(OC)OC)c(=O)s1,inactive
26,CCOCN(C(=O)CCl)c1c(C)cccc1CC,inactive
27,CC(C)N(C(=O)COc1nnc(C(F)(F)F)s1)c1ccc(F)cc1,inactive
28,O=C(O)CCCOc1ccc(Cl)cc1Cl,inactive
29,CNC(=O)CSP(=S)(OC)OC,inactive
30,CN1CSC(=S)N(C)C1,inactive
